# Measured values published in PubChem BioAssay (Tox21).
# Values joined by “and” are separate entries in the source; they are usually repeats but may differ in a detail not shown here. Equal values may be shown once. Records with an inconclusive call do not appear. A call without a number means that no potency is given here. Where a structure was tested more than once in an assay, its records may differ in their call. Active and inactive are the calls of the source. Unless noted, calls follow the shape of the dose curve; as a rule, active = well fitted curve in the direction sought with a large enough effect in the repeat runs; inconclusive = weak or mixed curves; inactive = no such curve, though single readings can be large; an effect the other way counts as inactive or inconclusive.
# How the values were obtained:
# [1] = qHTS assay to identify small molecule agonists of the RXR signaling pathway - cell viability counter screen (AID 1159529); also: nearly all actives have a fitted effect of over 50% in size; also: potency is read from the fitted curve at half-maximal effect; as to activity change, negative = cytotoxicity: series mostly up to about 77 µM
# Procedure, shortened: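 CellTiter-Glo luminescence gave viability in the wells also read for beta-lactamase. Cells (RXR-alpha-UAS-bla HEK 293T, 2% charcoal-stripped FBS medium) had 5 hr plating, then 16 hr compound exposure at 37 C; tetraoctyl ammonium bromide served as positive control.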
# [2] = qHTS assay to identify small molecule antagonists of the retinoid acid receptor (RAR) signaling pathway - cell viability counter screen (AID 1159551); also: nearly all actives have a fitted effect of over 35% in size; also: potency is read from the fitted curve at half-maximal effect
# Procedure, shortened: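 Following overnight attachment, C3RL4 reporter cells received DMSO-dissolved compounds and then retinol (1 uM final). Six hours later at 37 C, ATP content was measured by CellTiter-Glo luminescence.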
# [3] = qHTS assay to identify small molecule antagonists of the retinoic acid receptor (RAR) signaling pathway (AID 1159552; also: nearly all actives have a fitted effect of over 50% in size; also: potency is read from the fitted curve at half-maximal effect)
# Procedure, shortened: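 Luminescent RARE reporter read-out in C3RL4 cells: 6 hr co-treatment at 37 C of test compounds with retinol at 1 uM final. Cells plated overnight beforehand; luciferase reagent incubated 30 min at room temperature before reading.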
# [4] = qHTS assay to identify small molecule agonists of the retinoic acid receptor (RAR) signaling pathway (AID 1159553); also: potency is read from the fitted curve at half-maximal effect
# Procedure, shortened: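 Cell line C3RL4, RARE luciferase reporter. Treatment: compounds in DMSO, 6 hr, 37 C, 5% CO2, after overnight plating. Detection: luminescence, 30 min RT after reagent.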
# [5] = qHTS assay to identify small molecule antagonists of the estrogen related receptor (ERR) signaling pathway from Tox21 library - cell viability counter screen (AID 1224834); also: nearly all actives have a fitted effect of over 30% in size; also: potency is read from the fitted curve at half-maximal effect
# Procedure, shortened: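 Viability readout (CellTiter-Fluor fluorescence, 30 min at 37 C) multiplexed with the ERR assay; cells treated 17.5 h at 37 C with compounds delivered in DMSO.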
# [6] = target: Luciferin 4-monooxygenase (Photinus pyralis) (UniProt P08659); experiment: qHTS assay to identify small molecule inhibitors of firefly luciferase (AID 1224835); also: series mostly up to about 120 µM; nearly all actives have a fitted effect of over 25% in size
# Procedure, shortened: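 Quantitative HTS format; KM concentrations of both substrates. Purified P. pyralis FLuc activity quantified from luminescence images.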
# [7] = qHTS assay to identify small molecule agonists of the constitutive androstane receptor (CAR) signaling pathway - cell viability counter screen (AID 1224836); also: nearly all actives have a fitted effect of over 45% in size; also: potency is read from the fitted curve at half-maximal effect; as to viability change, negative = cytotoxic: series mostly up to about 92 µM
# Procedure, shortened: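 Cell viability multiplexed with the CAR agonist screen: CellTiter-Fluor fluorescence after 23 hr at 37 C. HepG2-CYP2B6-hCAR cells got compounds at 15 concentrations with PK11195 at 0.75 uM final.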
# [8] = target: Nuclear receptor subfamily 1 group I member 3 (Homo sapiens) (UniProt Q14994); experiment: qHTS assay to identify small molecule antagonists of the constitutive androstane receptor (CAR) signaling pathway (AID 1224838);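 also: HepG2 cells stably expressing hCAR with CYP2B6 luciferase reporter stimulated by CITCO; nearly all actives have a fitted effect of over 40% in size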; also: potency is read from the fitted curve at half-maximal effect
# Procedure, shortened: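 Quantitative HTS in double-stable HepG2-CYP2B6-hCAR cells. After 4 h plating, cells get compound (15 concentrations) and CITCO at 50 nM final, incubate 24 h at 37 C, then ONE-Glo luminescence is read.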
# [9] = target: Nuclear receptor subfamily 1 group I member 3 (Homo sapiens) (UniProt Q14994); experiment: qHTS assay to identify small molecule agonists of the constitutive androstane receptor (CAR) signaling pathway (AID 1224839); also: nearly all actives have a fitted effect of over 15% in size; also: potency is read from the fitted curve at half-maximal effect;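 as to activation: HepG2 cells stably carrying human CAR and a CYP2B6 luciferase reporter; series mostly up to about 92 µM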
# Procedure, shortened: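 Luminescent ONE-Glo read-out after 24 hr, 37 C exposure of double-stable HepG2-CYP2B6-hCAR reporter cells to a 15-point compound series, in the presence of 0.75 uM PK11195 (final).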
# [10] = qHTS assay to identify small molecule antagonists of the estrogen related receptor signaling pathway with the pleiotropic PPARgamma coactivator (PGC) from Tox21 10K library (AID 1224841; call rule not given here; also: actives are mostly falling curves and most rising ones were filed inactive; nearly all actives have a fitted effect of over 50% in size; also: potency is read from the fitted curve at half-maximal effect; as to activity, negative = inhibition: series mostly up to about 92 µM)
# Procedure, shortened: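 Compound exposure ran 18 hours at 37 C in PGC/ERR cells (2,000/well) that had first rested 6 hours in a 37 C/5% CO2 incubator. Luciferase activity was then detected with One-Glo after a 30-minute room-temperature step.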
# [11] = qHTS assay to identify small molecule agonists of the estrogen related receptor signaling pathway with the pleiotropic PPARgamma coactivator (PGC) from Tox21 10K library (AID 1224842); also: nearly all actives have a fitted effect of over 15% in size
# Procedure, shortened: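 PGC/ERR reporter cells (NTP line) were seeded 2,000 per well, rested 6 h at 37 C/5% CO2, then pin-dosed with compounds in DMSO for 18 h at 37 C; luciferase read by One-Glo luminescence after 30 min at room temperature.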
# [12] = qHTS assay to identify small molecule antagonists of the constitutive androstane receptor (CAR) signaling pathway - cell viability counter screen (AID 1224837); also: nearly all actives have a fitted effect of over 45% in size; also: potency is read from the fitted curve at half-maximal effect; as to activity change, negative = cytotoxicity: series mostly up to about 92 µM
# Procedure, shortened: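 Fluorescence from CellTiter-Fluor served as the viability signal. Human hepatoma HepG2 cells stably bearing hCAR and CYP2B6-2.2kb received compound plus CITCO (50 nM final) for 23 hr.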
# [13] = qHTS assay to identify small molecule antagonists of the estrogen related receptor signaling pathway with the pleiotropic PPARgamma coactivator (PGC) from Tox21 10K library - cell viability counter screen (AID 1224840; active = well fitted cell-killing curve with a large enough effect in the repeat runs, not every such curve was filed as active; also: nearly all actives have a fitted effect of over 40% in size; also: potency is read from the fitted curve at half-maximal effect)
# Procedure, shortened: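 Compounds in DMSO, alongside positive and negative controls, were pinned onto PGC/ERR cells (2,000 per well). Exposure lasted 17.5 hours at 37 C, followed by a 30-minute CellTiter-Fluor incubation and fluorescence reading.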
# [14] = target: Thyrotropin receptor (Homo sapiens) (UniProt P16473); experiment: qHTS assay to identify small molecule agonists of the thyroid stimulating hormone receptor (TSHR) signaling pathway (AID 1224843; calls by dose curve; also: nearly all actives have a fitted effect of over 45% in size; also: potency is read from the fitted curve at half-maximal effect)
# Procedure, shortened: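 Cell line HEK293 with TSHR; density 800/well. Exposure 30 min RT. Readout HTRF cAMP (cAMP-d2/anti-cAMP-cryptate), 1 h RT before reading.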
# [15] = qHTS assay to identify small molecule antagonists of the estrogen related receptor (ERR) signaling pathway - cell viability counter screen (AID 1224818);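 also: series mostly up to about 46 µM; viability measured after 17.5 h of compound exposure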
# Procedure, shortened: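 Here, ERR cells are plated at 2,000 cells per well, allowed 6 h to attach, and treated with compounds in DMSO for 17.5 h at 37 C. CellTiter-Fluor is then added and fluorescence read after 30 min.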
# [16] = qHTS assay to identify small molecule antagonists of the estrogen related receptor (ERR) signaling pathway (AID 1224819;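 also: luminescence from an ERR-driven luciferase reporter measured with One-Glo reagent; series mostly up to about 46 µM; nearly all actives have a fitted effect of over 50% in size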)
# Procedure, shortened: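 LOPAC library screened for antagonism as reduced One-Glo luminescence in ERR reporter cells (2,000/well). Compounds were added after 6 h pre-incubation and left 18 h at 37C; reading followed a 30 min room-temperature reagent step.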
# [17] = qHTS assay to identify small molecule agonists of the estrogen related receptor (ERR) signaling pathway (AID 1224820)
# Procedure, shortened: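 Cells: ERR line from NTP, 2,000/well. Pre-incubation 6 h, 37 C/5% CO2. Compound (DMSO) pin transfer, 18 h 37 C. One-Glo, 30 min RT, luminescence.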
# [18] = system: estrogen-related receptor alpha (ERRalpha) with PGC-1alpha coactivator, human; experiment: qHTS assay to identify small molecule antagonists of the estrogen related receptor signaling pathway with the pleiotropic PPARgamma coactivator (PGC) (AID 1224821; calls by dose curve)
# Procedure, shortened: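 Luminescent read-out (One-Glo, 30 min at room temperature) following 18 h treatment of PGC/ERR cells at 37 C with compounds delivered in DMSO. Cells had settled 6 h at 37 C/5% CO2 before dosing.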
# [19] = qHTS assay to identify small molecule antagonists of the estrogen related receptor signaling pathway with the pleiotropic PPARgamma coactivator (PGC) cell viability counter screen (AID 1224822;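 also: series mostly up to about 46 µM; viability read after 17.5 h compound exposure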)
# Procedure, shortened: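 qHTS format, DMSO compound stocks pin-transferred onto PGC/ERR cells 6 h after plating; 17.5 h exposure at 37 C, then CellTiter-Fluor fluorescence.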
# [20] = qHTS assay to identify small molecule agonists of the estrogen related receptor signaling pathway with the pleiotropic PPARgamma coactivator (PGC) (AID 1224823)
# Procedure, shortened: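 Steps: plate PGC/ERR cells at 2,000 cells/well; incubate 6 h, 37 C/5% CO2; pin-transfer compounds (DMSO); incubate 18 h, 37 C; add One-Glo; 30 min RT; read luminescence.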
# Nuclear receptor subfamily 1 group I member 3 (Homo sapiens), sequence (Q14994 whole entry, looked up): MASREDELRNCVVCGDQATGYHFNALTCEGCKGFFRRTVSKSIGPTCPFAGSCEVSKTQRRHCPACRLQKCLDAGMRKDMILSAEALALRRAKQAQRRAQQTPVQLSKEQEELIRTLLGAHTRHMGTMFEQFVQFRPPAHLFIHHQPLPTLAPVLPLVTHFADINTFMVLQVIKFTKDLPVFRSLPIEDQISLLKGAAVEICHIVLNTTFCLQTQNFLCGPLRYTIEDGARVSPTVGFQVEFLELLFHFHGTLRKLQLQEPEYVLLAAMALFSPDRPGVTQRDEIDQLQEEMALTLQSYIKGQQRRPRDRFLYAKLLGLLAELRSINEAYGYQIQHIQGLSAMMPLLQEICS
# Thyrotropin receptor (Homo sapiens), sequence (P16473 whole entry, looked up): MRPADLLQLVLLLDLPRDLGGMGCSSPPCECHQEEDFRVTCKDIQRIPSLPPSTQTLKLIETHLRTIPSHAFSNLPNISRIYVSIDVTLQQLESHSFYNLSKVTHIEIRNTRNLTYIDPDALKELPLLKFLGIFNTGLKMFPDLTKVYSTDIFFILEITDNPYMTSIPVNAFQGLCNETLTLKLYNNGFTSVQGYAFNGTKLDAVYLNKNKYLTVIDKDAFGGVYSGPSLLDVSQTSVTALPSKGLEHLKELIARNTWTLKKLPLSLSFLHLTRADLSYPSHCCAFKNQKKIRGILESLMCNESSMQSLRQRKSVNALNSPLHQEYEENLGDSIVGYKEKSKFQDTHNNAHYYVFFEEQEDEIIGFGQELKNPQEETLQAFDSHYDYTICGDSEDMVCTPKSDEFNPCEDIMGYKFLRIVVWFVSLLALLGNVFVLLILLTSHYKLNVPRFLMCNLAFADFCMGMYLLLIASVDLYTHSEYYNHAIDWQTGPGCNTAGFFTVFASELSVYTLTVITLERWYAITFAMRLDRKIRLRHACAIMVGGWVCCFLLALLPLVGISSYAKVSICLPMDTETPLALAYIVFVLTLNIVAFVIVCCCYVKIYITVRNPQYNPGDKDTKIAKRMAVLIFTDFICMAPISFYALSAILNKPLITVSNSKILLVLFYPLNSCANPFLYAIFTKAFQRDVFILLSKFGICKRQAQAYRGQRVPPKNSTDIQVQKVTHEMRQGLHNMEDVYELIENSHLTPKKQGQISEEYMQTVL
# Luciferin 4-monooxygenase (Photinus pyralis), sequence (P08659 whole entry, looked up): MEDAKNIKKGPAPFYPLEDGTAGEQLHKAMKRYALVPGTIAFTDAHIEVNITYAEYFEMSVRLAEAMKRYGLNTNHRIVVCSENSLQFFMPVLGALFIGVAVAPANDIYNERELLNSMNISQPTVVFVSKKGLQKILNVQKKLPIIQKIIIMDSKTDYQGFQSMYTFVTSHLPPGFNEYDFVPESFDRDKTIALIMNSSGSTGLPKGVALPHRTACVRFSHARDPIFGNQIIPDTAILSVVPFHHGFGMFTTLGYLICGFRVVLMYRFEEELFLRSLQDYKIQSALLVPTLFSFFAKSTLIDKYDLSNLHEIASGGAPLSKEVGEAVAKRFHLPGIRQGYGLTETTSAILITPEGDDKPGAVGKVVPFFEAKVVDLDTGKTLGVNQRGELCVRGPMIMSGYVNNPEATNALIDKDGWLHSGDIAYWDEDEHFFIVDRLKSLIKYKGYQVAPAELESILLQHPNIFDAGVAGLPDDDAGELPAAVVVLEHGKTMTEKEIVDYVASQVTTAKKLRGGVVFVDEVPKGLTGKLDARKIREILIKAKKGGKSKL
compound,measurement,setting,value
O=C(OC[C@H]1O[C@@H](OC(=O)c2cc(O)c(O)c(OC(=O)c3cc(O)c(O)c(O)c3)c2)[C@H](OC(=O)c2cc(O)c(O)c(OC(=O)c3cc(O)c(O)c(O)c3)c2)[C@@H](OC(=O)c2cc(O)c(O)c(OC(=O)c3cc(O)c(O)c(O)c3)c2)[C@@H]1OC(=O)c1cc(O)c(O)c(OC(=O)c2cc(O)c(O)c(O)c2)c1)c1cc(O)c(O)c(OC(=O)c2cc(O)c(O)c(O)c2)c1,"activity change, negative = cytotoxicity",[1],11.4% [at 15.8 µM] (inactive)
same,"activity change, negative = cytotoxicity",[2],-3.41% [at 19 µM] (inactive)
same,"activity, negative = inhibition",[3],22.4% [at 19 µM] (inactive)
same,Potency,[4],inactive
same,Potency,[5],16.5 µM (active)
same,"activity change, negative = inhibition",[6],-18.6% [at 23.6 µM] (inactive)
same,"viability change, negative = cytotoxic",[7],-11.1% [at 19 µM] (inactive)
same,"activity, negative = inhibition",[8],-0.544% [at 19 µM] (inactive)
same,activation,[9],-3.23% [at 19 µM] (inactive)
same,"activity, negative = inhibition",[10],-8.46% [at 19 µM] (inactive)
same,activation,[11],-3.36% [at 19 µM] (inactive)
O=[N+]([O-])c1ccccc1Nc1ccccc1,Potency,[1],inactive
same,Potency,[2],inactive
same,Potency,[3],inactive
same,Potency,[4],inactive
same,Potency,[5],inactive
same,Potency,[6],inactive
same,Potency,[7],inactive
same,Potency,[12],inactive
same,Potency,[8],inactive
same,Potency,[13],inactive
same,Potency,[14],inactive
Clc1ccc2nsnc2c1NC1=NCCN1,Potency,[1],inactive
same,Potency,[2],inactive
same,Potency,[3],inactive
same,Potency,[4],inactive
same,Potency,[15],inactive
same,Potency,[16],inactive
same,outcome,[17],inactive
same,Potency,[18],inactive
same,Potency,[19],inactive
same,outcome,[20],inactive
same,Potency,[5],inactive
same,Potency,[6],inactive
same,Potency,[7],inactive
same,Potency,[12],inactive
same,Potency,[8],inactive
same,Potency,[9],inactive
same,Potency,[13],inactive
same,Potency,[10],inactive
same,Potency,[11],inactive
CCCCN(CCCC)C(=O)N(CCCC)CCCC,Potency,[1],inactive
same,Potency,[2],inactive
same,Potency,[3],inactive
same,Potency,[4],inactive
same,Potency,[5],inactive
same,Potency,[6],inactive
same,Potency,[7],inactive
same,Potency,[8],inactive
same,Potency,[9],30.6 µM (active)
same,Potency,[13],inactive
O=C(OCC(COC(=O)c1ccccc1)(COC(=O)c1ccccc1)COC(=O)c1ccccc1)c1ccccc1,Potency,[1],inactive
same,Potency,[2],inactive
same,Potency,[3],inactive
same,Potency,[4],inactive
same,Potency,[5],inactive
same,Potency,[6],inactive
same,Potency,[7],inactive
same,Potency,[12],inactive
same,Potency,[13],inactive
same,Potency,[10],inactive
same,Potency,[11],inactive
same,Potency,[14],inactive
C=CC(=O)OCC(CO)(COCC(COC(=O)C=C)(COC(=O)C=C)COC(=O)C=C)COC(=O)C=C,Potency,[1],8.6 µM (active)
same,Potency,[2],53.8 µM (active)
same,Potency,[3],7.6 µM (active)
same,Potency,[4],0.957 µM (active)
same,Potency,[5],4.8 µM (active)
same,Potency,[6],inactive
same,Potency,[7],6.78 µM (active)
same,Potency,[12],6.04 µM (active)
same,Potency,[8],5.38 µM (active)
same,Potency,[13],3.4 µM (active)
same,Potency,[14],6.04 µM (active)
Clc1ccc(C(Cn2ccnc2)OCc2ccc(Sc3ccccc3)cc2)c(Cl)c1 (centres undefined),Potency,[1],inactive
same,Potency,[2],inactive
same,Potency,[3],inactive
same,Potency,[4],inactive
same,Potency,[5],inactive
same,Potency,[6],inactive
same,Potency,[7],inactive
same,Potency,[12],inactive
same,Potency,[8],inactive
same,Potency,[9],inactive
same,Potency,[13],inactive
same,Potency,[14],inactive
COC(=O)C1=C(C)NC(C)=C(C(=O)OCC(C)C)C1c1ccccc1[N+](=O)[O-] (centres undefined),Potency,[1],49 µM (active) and inactive
same,Potency,[2],inactive
same,Potency,[3],48.6 µM (active)
same,Potency,[4],inactive
same,Potency,[5],21.7 µM (active) and 29.8 µM (active)
same,Potency,[6],inactive
same,Potency,[7],inactive
same,Potency,[12],inactive
same,Potency,[8],inactive
same,Potency,[13],27.3 µM (active) and inactive
same,Potency,[10],13.7 µM (active) and 21.1 µM (active)
same,Potency,[11],inactive
same,Potency,[14],inactive
